Inhibition data for seven compounds are collected here from ChEMBL document CHEMBL1961873, “Compounds: GSK PKIS; Assays: Nanosyn kinase panel” (2012).

One may read the inhibition as the relative decrease from the control value, in per cent.

Structures are written as SMILES.

The target of experiment [1] is RAC-alpha serine/threonine-protein kinase (Homo sapiens) (UniProt P31749). Conditions: at 0.1 µM.
Experiment [2] shares this target. Conditions: at 1 µM.
The target of experiment [3] is RAC-beta serine/threonine-protein kinase (Homo sapiens) (UniProt P31751). Conditions: at 0.1 µM.
The target is the same in experiment [4]. The following applies: at 1 µM.
Experiment [5] concerns the target RAC-gamma serine/threonine-protein kinase (Homo sapiens) (UniProt Q9Y243). The following applies: at 0.1 µM.
The target is the same in experiment [6]. Conditions: at 1 µM.
Experiment [7] concerns the target G protein-coupled receptor kinase 6 (Homo sapiens) (UniProt P43250). Conditions: at 0.1 µM.
For experiment [8] the target is unchanged. Conditions: at 1 µM.
Experiment [9] addresses T1, Rhodopsin kinase GRK7 (Homo sapiens) (UniProt Q8WTQ7).
T1 sequence (whole entry): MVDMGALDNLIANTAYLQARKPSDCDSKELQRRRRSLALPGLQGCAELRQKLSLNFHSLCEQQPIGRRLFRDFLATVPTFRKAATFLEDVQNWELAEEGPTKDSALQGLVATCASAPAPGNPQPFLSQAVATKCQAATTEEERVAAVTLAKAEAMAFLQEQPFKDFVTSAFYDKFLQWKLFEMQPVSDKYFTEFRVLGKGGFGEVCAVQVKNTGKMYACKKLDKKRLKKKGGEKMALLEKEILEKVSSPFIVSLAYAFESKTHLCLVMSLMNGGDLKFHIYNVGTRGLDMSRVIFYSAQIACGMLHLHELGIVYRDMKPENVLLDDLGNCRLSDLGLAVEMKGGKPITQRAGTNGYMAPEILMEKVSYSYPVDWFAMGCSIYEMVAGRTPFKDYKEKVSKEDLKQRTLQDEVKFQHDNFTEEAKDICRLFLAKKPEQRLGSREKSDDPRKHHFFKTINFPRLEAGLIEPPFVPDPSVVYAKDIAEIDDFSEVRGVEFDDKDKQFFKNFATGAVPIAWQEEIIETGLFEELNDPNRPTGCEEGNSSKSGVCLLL
The following applies: at 0.1 µM.

Experiment [10] has as its target T1, Rhodopsin kinase GRK7 (Homo sapiens). Conditions: at 1 µM.
Experiment [11] has as its target Serine/threonine-protein kinase MRCK alpha (Homo sapiens) (UniProt Q5VT25). Conditions: at 0.1 µM.
The target is the same in experiment [12]. The following applies: at 1 µM.
For experiment [13], the target named is Serine/threonine-protein kinase MRCK beta (Homo sapiens) (UniProt Q9Y5S2). The following applies: at 0.1 µM.
Experiment [14] shares this target. Conditions: at 1 µM.
The target in experiment [15] is Ribosomal protein S6 kinase alpha-5 (Homo sapiens) (UniProt O75582). Conditions: at 0.1 µM.
The target is the same in experiment [16]. The following applies: at 1 µM.
Experiment [17] addresses Ribosomal protein S6 kinase alpha-4 (Homo sapiens) (UniProt O75676). The following applies: at 0.1 µM.
Experiment [18] shares this target. The following applies: at 1 µM.
Experiment [19] addresses Ribosomal protein S6 kinase beta-1 (Homo sapiens) (UniProt P23443). The following applies: at 0.1 µM.
Experiment [20] has the same target. Conditions: at 1 µM.

RAC-beta serine/threonine-protein kinase (Homo sapiens), sequence (P31751 whole entry): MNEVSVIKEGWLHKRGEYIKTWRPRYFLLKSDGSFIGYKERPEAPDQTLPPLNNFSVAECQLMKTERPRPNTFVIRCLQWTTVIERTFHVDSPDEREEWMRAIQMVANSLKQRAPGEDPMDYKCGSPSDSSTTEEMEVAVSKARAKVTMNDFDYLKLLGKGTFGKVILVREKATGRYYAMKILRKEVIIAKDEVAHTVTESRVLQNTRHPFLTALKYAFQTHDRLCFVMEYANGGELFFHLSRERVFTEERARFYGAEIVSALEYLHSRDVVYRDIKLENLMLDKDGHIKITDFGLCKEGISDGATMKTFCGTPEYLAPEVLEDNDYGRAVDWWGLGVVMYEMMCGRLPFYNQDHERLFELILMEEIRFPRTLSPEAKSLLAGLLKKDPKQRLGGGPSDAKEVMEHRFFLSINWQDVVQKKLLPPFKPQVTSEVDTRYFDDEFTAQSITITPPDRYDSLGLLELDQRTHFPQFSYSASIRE
Ribosomal protein S6 kinase beta-1 (Homo sapiens), sequence (P23443 whole entry, looked up): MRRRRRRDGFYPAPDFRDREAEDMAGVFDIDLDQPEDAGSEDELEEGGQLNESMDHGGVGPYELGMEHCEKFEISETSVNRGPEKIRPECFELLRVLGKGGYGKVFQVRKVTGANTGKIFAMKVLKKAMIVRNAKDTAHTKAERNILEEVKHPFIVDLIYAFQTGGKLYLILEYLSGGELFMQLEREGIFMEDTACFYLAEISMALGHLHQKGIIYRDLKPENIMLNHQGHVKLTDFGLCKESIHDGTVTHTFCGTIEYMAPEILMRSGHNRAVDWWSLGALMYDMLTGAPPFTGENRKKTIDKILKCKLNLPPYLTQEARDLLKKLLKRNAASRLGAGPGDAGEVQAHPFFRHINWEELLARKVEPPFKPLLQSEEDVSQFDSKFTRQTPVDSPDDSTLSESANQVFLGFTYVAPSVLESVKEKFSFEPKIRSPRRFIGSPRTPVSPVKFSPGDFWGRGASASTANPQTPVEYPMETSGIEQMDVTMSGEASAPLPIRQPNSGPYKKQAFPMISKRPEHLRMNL
Serine/threonine-protein kinase MRCK beta (Homo sapiens), sequence (Q9Y5S2 whole entry): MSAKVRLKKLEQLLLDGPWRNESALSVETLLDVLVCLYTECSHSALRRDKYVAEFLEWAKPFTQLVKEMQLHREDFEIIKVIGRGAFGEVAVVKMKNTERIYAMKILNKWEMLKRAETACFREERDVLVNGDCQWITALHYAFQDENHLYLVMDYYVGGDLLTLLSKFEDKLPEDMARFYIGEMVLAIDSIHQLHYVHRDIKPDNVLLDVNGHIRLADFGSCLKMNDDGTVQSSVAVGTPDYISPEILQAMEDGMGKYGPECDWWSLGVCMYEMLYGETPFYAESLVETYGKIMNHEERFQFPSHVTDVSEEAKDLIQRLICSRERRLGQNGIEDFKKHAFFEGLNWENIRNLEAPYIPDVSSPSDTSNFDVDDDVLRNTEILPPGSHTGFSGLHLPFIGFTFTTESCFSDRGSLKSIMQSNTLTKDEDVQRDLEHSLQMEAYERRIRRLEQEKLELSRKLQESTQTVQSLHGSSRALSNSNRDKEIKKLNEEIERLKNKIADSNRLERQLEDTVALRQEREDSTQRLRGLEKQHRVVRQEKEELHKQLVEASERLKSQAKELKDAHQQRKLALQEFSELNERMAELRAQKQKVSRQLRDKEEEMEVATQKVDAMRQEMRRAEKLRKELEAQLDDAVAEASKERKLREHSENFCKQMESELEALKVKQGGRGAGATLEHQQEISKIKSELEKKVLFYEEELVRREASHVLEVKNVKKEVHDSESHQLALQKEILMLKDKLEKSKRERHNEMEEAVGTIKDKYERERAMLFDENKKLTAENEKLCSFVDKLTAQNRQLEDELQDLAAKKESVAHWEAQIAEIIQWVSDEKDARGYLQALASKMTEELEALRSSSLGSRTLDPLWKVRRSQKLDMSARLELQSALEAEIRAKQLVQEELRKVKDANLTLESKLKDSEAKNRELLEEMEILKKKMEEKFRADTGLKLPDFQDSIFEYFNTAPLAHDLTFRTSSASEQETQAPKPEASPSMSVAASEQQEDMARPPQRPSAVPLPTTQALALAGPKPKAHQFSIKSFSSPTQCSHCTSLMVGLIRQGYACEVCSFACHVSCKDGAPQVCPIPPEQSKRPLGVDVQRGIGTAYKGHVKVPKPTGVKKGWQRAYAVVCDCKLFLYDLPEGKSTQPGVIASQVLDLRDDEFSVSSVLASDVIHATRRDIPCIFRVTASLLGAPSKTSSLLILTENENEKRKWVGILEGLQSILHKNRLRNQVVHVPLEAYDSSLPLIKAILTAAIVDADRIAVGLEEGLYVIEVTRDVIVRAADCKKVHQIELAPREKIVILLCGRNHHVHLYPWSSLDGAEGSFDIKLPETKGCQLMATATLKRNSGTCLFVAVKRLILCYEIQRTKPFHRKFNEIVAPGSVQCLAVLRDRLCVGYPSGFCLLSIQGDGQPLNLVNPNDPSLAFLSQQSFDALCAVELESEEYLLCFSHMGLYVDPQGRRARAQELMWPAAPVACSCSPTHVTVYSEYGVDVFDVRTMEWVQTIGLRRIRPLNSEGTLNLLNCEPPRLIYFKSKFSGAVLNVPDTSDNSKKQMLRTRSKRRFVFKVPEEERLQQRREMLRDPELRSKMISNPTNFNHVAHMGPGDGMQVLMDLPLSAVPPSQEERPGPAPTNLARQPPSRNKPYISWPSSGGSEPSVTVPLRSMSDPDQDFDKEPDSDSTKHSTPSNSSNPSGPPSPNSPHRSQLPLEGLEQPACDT
RAC-gamma serine/threonine-protein kinase (Homo sapiens), sequence (Q9Y243 whole entry): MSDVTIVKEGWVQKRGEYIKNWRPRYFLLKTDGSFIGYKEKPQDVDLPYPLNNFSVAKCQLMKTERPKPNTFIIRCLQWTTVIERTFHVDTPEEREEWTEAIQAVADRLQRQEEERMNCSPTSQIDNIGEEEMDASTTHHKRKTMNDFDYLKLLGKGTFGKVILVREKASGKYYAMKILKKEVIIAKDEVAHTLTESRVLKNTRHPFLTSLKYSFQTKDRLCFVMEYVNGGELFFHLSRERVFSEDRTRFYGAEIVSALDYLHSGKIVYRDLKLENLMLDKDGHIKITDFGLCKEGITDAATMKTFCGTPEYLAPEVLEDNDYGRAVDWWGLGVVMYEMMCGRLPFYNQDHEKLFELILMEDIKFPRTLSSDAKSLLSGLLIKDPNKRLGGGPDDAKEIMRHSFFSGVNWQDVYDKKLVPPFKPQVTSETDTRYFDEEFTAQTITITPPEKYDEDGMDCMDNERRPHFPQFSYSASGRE
RAC-alpha serine/threonine-protein kinase (Homo sapiens), sequence (P31749 whole entry): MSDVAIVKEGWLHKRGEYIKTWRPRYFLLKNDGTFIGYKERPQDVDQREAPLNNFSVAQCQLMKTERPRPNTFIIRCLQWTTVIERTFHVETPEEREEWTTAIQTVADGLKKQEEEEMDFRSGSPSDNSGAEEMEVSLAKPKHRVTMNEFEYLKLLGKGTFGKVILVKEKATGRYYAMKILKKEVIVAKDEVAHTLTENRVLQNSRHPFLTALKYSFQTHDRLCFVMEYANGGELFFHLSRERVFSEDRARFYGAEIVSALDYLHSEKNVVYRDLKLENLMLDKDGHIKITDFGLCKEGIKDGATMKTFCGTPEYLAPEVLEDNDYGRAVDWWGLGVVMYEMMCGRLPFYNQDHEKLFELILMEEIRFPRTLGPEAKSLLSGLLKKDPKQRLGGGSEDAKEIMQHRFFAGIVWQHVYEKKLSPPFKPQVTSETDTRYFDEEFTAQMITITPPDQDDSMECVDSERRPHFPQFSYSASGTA
G protein-coupled receptor kinase 6 (Homo sapiens), sequence (P43250 whole entry, looked up): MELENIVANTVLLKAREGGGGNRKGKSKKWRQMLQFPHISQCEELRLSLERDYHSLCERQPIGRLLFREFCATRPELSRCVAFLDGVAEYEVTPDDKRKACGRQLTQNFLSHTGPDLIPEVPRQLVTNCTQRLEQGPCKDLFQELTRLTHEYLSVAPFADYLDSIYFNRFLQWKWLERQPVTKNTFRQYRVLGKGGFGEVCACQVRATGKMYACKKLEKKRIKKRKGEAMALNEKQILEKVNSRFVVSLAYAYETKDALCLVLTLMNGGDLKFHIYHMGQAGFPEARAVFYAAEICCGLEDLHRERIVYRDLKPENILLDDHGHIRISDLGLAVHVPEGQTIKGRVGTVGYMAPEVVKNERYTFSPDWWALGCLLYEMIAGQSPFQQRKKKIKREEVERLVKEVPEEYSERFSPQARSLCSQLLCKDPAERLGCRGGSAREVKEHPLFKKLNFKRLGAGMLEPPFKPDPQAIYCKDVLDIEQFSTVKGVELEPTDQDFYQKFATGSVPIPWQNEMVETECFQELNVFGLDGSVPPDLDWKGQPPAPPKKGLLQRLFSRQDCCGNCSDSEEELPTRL
Ribosomal protein S6 kinase alpha-4 (Homo sapiens), sequence (O75676 whole entry, looked up): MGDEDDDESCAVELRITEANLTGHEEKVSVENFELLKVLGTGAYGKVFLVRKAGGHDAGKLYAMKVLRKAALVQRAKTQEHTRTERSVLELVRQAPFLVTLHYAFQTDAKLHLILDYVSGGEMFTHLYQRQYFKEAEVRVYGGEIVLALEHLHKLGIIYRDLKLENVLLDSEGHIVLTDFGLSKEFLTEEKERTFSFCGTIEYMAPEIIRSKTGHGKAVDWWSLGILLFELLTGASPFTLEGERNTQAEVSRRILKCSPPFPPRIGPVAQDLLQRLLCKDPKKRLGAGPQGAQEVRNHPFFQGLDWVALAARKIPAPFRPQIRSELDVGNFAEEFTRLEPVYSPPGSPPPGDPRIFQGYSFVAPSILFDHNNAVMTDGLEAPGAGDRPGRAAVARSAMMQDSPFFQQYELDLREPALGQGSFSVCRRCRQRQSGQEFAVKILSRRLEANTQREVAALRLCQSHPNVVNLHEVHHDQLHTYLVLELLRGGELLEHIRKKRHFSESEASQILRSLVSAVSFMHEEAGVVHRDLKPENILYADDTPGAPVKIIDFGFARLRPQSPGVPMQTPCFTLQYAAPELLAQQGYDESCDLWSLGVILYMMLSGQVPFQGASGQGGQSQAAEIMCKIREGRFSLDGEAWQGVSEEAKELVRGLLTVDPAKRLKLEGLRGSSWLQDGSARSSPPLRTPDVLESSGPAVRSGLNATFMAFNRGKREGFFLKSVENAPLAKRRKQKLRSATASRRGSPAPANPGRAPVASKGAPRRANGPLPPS

As for `COc1cc2c(cc1Nc1nc(Nc3ccsc3C(N)=O)c3cc[nH]c3n1)N(C(=O)CN(C)C)CCC2`, the inhibition was -0.27% in [1]; -0.06% in [2]; 2.64% in [3]; 0.91% in [4]; 2.81% in experiment [5]; 4.75% in [6]. The inhibition in experiment [7] is 27.5%; in experiment [8], 82.8%; in experiment [9], 22.1%; in experiment [10] it was 60.3%; in experiment [11] it was -2.47%; in experiment [12], -0.12%. Also, the inhibition in [13] is -0.68%; in [14], -0.44%; in experiment [15], 2.59%; in [16] it was -0.04%; in experiment [17] it was 2.53%; in experiment [18], -0.18%. The inhibition is 1.15% in experiment [19] and 0.53% in experiment [20].

`NC(=O)c1sc(-n2cnc3cc(C(F)(F)F)ccc32)cc1OCc1ccccc1Br`: the inhibition in experiment [1] was 0.26%; in experiment [2], 0.43%; in experiment [3], -0.81%; in experiment [4], 0.47%; in [5], 0.03%; in experiment [7], 3.71%. The inhibition in [8] was 1.08%; in experiment [9], 5.6%; in experiment [10], 5.78%; in experiment [11], -1.08%; in experiment [12], -4.81%; in [13], 0.07%. Further, the inhibition in experiment [14] was 0.13%; in experiment [15] it was 0.28%; in experiment [16], -0.19%; in experiment [17], 2.32%; in experiment [18], 1.32%; in [19] it was 1.25%. For the same compound, the inhibition in experiment [20] was -0.49%.

Turning to `COc1cc(C=NNc2ncnc3c2cnn3Cc2ccccc2)ccc1O`, the inhibition was -2.34% in [1]; -2.35% in [2]; -3.56% in [3]; -1.08% in experiment [4]; -2.66% in experiment [5]; -1.29% in experiment [6]. The inhibition was -3.93% in experiment [7]; -0.64% in [8]; -3.65% in experiment [10]; 1.44% in [11]; -1.07% in experiment [12]; 1.9% in experiment [13]. Moreover, the inhibition in experiment [14] is 4.11%; in experiment [15] it was 2.29%; in [16] it was 3%; in experiment [17], 1.75%; in experiment [18], 4.49%; in [19] it was -1.02%. In addition, in experiment [20], the inhibition is -0.11%.

As for `Fc1ccc(-c2ncn(C3CCNCC3)c2-c2ccnc(Oc3ccccc3)n2)cc1`, the inhibition in [1] was -3.52%; in experiment [2], -2.95%; in experiment [3], -2.98%; in experiment [5], -3.09%; in experiment [6], 4.46%; in experiment [7], -2.07%. Moreover, the inhibition in experiment [8] is 1.13%; in experiment [9], 8.55%; in [10], -1.71%; in experiment [11], -3.2%; in experiment [12], -1.87%; in experiment [13] it was -0.1%. The inhibition in experiment [14] was -0.81%; in experiment [15], -1.31%; in [16], -2.46%; in experiment [17], 1.09%; in [18], 0.21%; in experiment [19], 1.34%. In addition, the inhibition in experiment [20] was 7.24%.

In the case of `CCn1c(-c2nonc2N)nc2c(C#CC(C)(C)O)ncc(OC[C@@H]3CCCN3)c21`, the inhibition in [1] is 68.2%; in experiment [2], 91.1%; in experiment [3], 79.7%; in experiment [5], 67.5%; in experiment [6], 90.4%; in experiment [7], -2.91%. In addition, the inhibition is 0.91% in experiment [8]; 6.42% in experiment [9]; 14% in experiment [10]; -1.54% in [11]; 23.5% in experiment [12]; 2.11% in experiment [13]. For the same compound, the inhibition in [14] came to 19.5%; in experiment [15] it was 0.57%; in experiment [16], 7.89%; in experiment [17], 3.2%; in experiment [18] it was 17.5%; in experiment [19], 3.87%. Besides, the inhibition in experiment [20] is 25.4%.

As for `Nc1nonc1-c1nc2cnccc2n1C1CCCCC1`, the inhibition in [1] was found to be 3.37%; in experiment [2], 37.4%; in experiment [3] it was 1.24%; in experiment [4], 22.4%; in experiment [5] it was 3.35%; in experiment [6], 32.3%. In addition, the inhibition is -0.4% in experiment [7]; 2.07% in experiment [8]; -7.5% in [9]; 2.63% in experiment [10]; 18.6% in experiment [11]; 65.9% in experiment [12]. Also, the inhibition in experiment [13] is 29.6%; in experiment [14] it was 72%; in experiment [15], 76.5%; in experiment [16], 85.2%; in [17], 59.6%; in experiment [18] it was 83%. Further, the inhibition is 72.6% in experiment [19] and 91.2% in [20].

Consider `COc1cccc(COc2cc(-n3cnc4ccccc43)sc2C(N)=O)c1`, for which the inhibition in [1] is 2.26%; in [2], 0.35%; in experiment [4], 2.81%; in experiment [5] it was -0.85%; in [6], -1.8%; in experiment [7] it was 0.1%. Further, the inhibition in experiment [8] was 0.82%; in experiment [9] it was 4.74%; in [10] it was -0.33%; in experiment [11], -5.2%; in [12], -1.17%; in experiment [13], -0.37%. Also, the inhibition was 0.51% in experiment [14]; 0.54% in experiment [15]; -1.08% in experiment [16]; 1.36% in experiment [17]; -0.28% in experiment [18]; 0.45% in experiment [19]. Also, the inhibition in [20] was -0.53%.
